Measurements from paper PMC4336329 (PLoS ONE, 2015).
Out of some 310,000 compounds screened, about 14,000 (4.5%) showed an effect of 50% or more. The effect is printed as a negative number. For the sample, strong results were picked, then their nearest neighbours and some compounds at random.

The molecules below were run against human ether-à-go-go-related gene (hERG) potassium channel (human, UniProt Q12809) (assay: primary screen, population patch clamp on CHO cells stably expressing hERG; higher = less effect of the substance).
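Note: peak tail current of the secondary pulse compared with the same well before compound.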

Sequence of human ether-à-go-go-related gene (hERG) potassium channel (Q12809 whole entry, looked up): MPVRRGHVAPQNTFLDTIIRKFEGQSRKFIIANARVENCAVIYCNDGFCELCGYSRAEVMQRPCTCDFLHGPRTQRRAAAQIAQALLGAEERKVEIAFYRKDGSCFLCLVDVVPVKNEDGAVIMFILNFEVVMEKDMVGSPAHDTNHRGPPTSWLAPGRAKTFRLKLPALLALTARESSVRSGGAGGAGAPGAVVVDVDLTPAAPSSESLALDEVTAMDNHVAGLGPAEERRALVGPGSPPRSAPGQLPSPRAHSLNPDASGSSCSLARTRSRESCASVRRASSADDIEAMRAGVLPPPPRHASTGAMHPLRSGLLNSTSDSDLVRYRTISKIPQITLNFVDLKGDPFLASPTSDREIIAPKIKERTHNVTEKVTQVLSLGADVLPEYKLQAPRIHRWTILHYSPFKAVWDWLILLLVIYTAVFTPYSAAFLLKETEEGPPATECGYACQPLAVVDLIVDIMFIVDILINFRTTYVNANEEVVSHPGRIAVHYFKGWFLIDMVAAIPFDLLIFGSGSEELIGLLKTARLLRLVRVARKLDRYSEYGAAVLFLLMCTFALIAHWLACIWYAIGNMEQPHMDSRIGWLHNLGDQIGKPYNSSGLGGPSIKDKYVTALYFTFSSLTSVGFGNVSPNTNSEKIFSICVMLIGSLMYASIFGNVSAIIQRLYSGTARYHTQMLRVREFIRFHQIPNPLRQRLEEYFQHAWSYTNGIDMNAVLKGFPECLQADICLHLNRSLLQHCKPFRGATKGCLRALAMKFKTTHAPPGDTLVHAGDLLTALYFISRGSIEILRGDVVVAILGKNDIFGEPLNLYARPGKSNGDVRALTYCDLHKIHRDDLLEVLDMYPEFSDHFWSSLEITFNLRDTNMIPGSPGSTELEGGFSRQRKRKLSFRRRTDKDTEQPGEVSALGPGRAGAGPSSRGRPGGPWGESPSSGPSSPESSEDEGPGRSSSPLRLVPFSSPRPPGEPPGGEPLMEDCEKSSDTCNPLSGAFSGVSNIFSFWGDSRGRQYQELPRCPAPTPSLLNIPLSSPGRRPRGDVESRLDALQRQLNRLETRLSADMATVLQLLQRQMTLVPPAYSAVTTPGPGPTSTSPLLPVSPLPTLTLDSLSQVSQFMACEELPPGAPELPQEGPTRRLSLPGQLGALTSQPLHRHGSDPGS

Row | Structure (SMILES) | hERG current change (%, negative = inhibition) at 10uM [%]
1 | Cn1c(N=Nc2ccccc2)nc2ccccc21 | 4.08
2 | CC1(C)CC2CC(C)(CN2C(=O)COC(=O)Cn2[nH]c(=O)c3ccccc3c2=O)C1 (stereo not drawn) | 2.26
3 | CC(C)CNC(=O)C(=O)NCC(c1ccc2c(c1)OCO2)N1CCOCC1 (stereo not drawn) | 6.81
4 | CCC1(CCc2ccncc2)C(=O)NC(=O)NC1=O | -4.69
5 | CCCCn1c(O)c(C(CC)=NCCCN(C)C)c(=O)[nH]c1=O | -29.2
6 | C=C(C)COc1ccc2c(C)c(CC(=O)N3C[C@H]4C[C@@H](C3)c3cccc(=O)n3C4)c(=O)oc2c1 | -48.5
7 | CCOC(=O)C(C)Sc1nnc(CSc2nc3nc(C)cc(C)n3n2)o1 (stereo not drawn) | 9.3
8 | Cc1c(Cl)c([N+](=O)[O-])nn1CCCC(=O)Nc1cccc(O)c1 | -10.8
9 | CCOC(=O)c1c(NC(=S)N2CCCCC2)sc2c1CCN(C(=O)OCC)C2 | -1.16
10 | CC(=O)Nc1ccccc1C(=O)C(=O)Nc1cccc(C(=O)NCc2ccccc2)c1 | -32.6
11 | Cc1ccc(C(=O)NCCN2CCOCC2)cc1S(=O)(=O)N1CCCCC1 | -20.7
12 | COc1ccc(NS(=O)(=O)c2cc(NC(=O)c3ccc(=O)[nH]n3)ccc2N2CCOCC2)cc1 | -23.2
13 | CC1CCCC(N2CCN(C(=O)c3cccc(F)c3)CC2)C1.O=C(O)C(=O)O (stereo not drawn) | -6.93
14 | Cc1cccc(C(=O)NN2S(=O)(=O)c3ccccc3S2(=O)=O)c1 | 18.2
15 | CCNC(=S)NCc1ccc(F)cc1 | 5.03
16 | Cn1c2ccccc2c2cnn(CC(=O)N3CCC4(CC3)OCCO4)c(=O)c21 | -22.2
17 | CCCCNC(=O)c1cccc(NC(=O)C(=O)c2ccccc2NC(C)=O)c1 | -19.1
18 | COc1cc(/C=N/NC(=O)c2ccc(Cn3cc([N+](=O)[O-])cn3)o2)cc(Br)c1O | -77.5
19 | O=C(OCC(=O)N1CCN(C(=O)c2ccco2)CC1)c1cccc(F)c1 | -16.8
20 | O=C(Nc1ccc(-c2ccccc2)cc1)c1ccc2c(c1)S(=O)(=O)c1ccccc1C2=O | 7.7
21 | O=S(=O)(c1cccc(-c2nnc(SC(F)F)n2-c2ccccc2)c1)N1CCCCC1 | -30.3
22 | CCOC(=O)c1c(N)sc2c1CCN(CCc1ccccc1)C2 | -28.6
23 | O=C(COC(=O)c1ccc(F)cc1)Nc1cc(S(=O)(=O)N2CCOCC2)ccc1N1CCCC1 | -28.2
24 | COC(=O)C(C)Sc1ccc2nnc(-c3cccc(F)c3)n2n1 (stereo not drawn) | -58

Row | Structure (SMILES) | hERG current change (%, negative = inhibition) at 10uM [%]
25 | COc1ccc(N(CC(O)Cn2c3ccccc3c3ccccc32)S(=O)(=O)c2ccccc2)cc1 (stereo not drawn) | 3.8
26 | COc1ccccc1CNC(=O)C1CCCN(S(C)(=O)=O)C1 (stereo not drawn) | 9.4
27 | O=C(NNC(=O)c1cccs1)c1ccc(Cl)c([N+](=O)[O-])c1 | -6.26
28 | CSc1ccccc1NC(=O)CN1CCCCC1C (stereo not drawn) | 0.324
29 | O=C(NCCCN1CCN(c2ccc(F)cc2)CC1)NC12CC3CC(CC(C3)C1)C2 | -73.2
30 | Cc1ccc(NC(=O)CN2CCC(NC(=O)c3cccc(F)c3)CC2)cc1C | -41.3
31 | Cc1ccc(C)c(C(=O)C(C)OC(=O)CN2C(=O)NC3(CC(C)CC(C)(C)C3)C2=O)c1 (stereo not drawn) | 23.2
32 | Cc1ccc(NC(=O)c2cc([N+](=O)[O-])ccc2N2CCOCC2)cc1S(=O)(=O)N(C)C | -52.8
33 | O=C(N/N=C/c1ccncc1)c1cccc([N+](=O)[O-])c1 | -5.83
34 | COc1cccc(C2C3(C#N)C(N)=NC(OC)(OC)C23C#N)c1 (stereo not drawn) | 9.01
35 | C=CC[n+]1c(/C=C2\C=Cc3cc(C)ccc3N2CC)ccc2ccccc21.[Br-] | -83.5
36 | O=C(Nc1sc2c(c1C(=O)N1CCOCC1)CCCCC2)c1cccnc1 | 17
37 | Cc1cccc(C(=O)Nc2ccccc2SCC(=O)Nc2ccc(C)c(Cl)c2)c1 | 28.5
38 | Cc1cnc(C(=O)NC2CC(C)(C)Cc3c2cnn3-c2cccc(F)c2)cn1 (stereo not drawn) | -33.5
39 | CC(=O)N1CCc2c(sc(NC(=O)CCS(=O)(=O)c3ccccc3)c2C(N)=O)C1 | 5.3
40 | Cc1cc(C)cc(N(CC(=O)N2CCC(C)CC2)S(C)(=O)=O)c1 | -38.6
41 | C/C(=N\NC(=O)c1nnn(-c2nonc2N)c1CN1CCCCCC1)c1ccc(Br)cc1 | 24.6
42 | Cc1ccc(Cn2c(C(CO)Nc3nc(-c4ccc(F)cc4)cs3)nc3ccccc32)cc1 (stereo not drawn) | 15.4
43 | O=C(CCC(=O)c1ccccc1)NCc1cccc(C(F)(F)F)c1 | 4.89
44 | CCN(CCn1cccn1)C(=O)C1CCC(=O)N(CCN2CCOCC2)C1 (stereo not drawn) | 6.14
45 | Cl.O=C(CN1CCN(C(=O)c2cccs2)CC1)NC1CCCCC1 | -1.7
46 | CSc1ccc(CN2CCN(C(=O)COc3cccc(C)c3)CC2)cc1 | -50.3
47 | CC(Oc1cccc(Cl)c1)C(=O)Nc1ccncc1 (stereo not drawn) | 3.81
48 | COc1ccccc1N1C(=O)CC(N2CCN(c3ccc(Cl)cc3)CC2)C1=O (stereo not drawn) | 1.61

Row | Structure (SMILES) | hERG current change (%, negative = inhibition) at 10uM [%]
49 | CN(C(=O)COC(=O)c1ccc2c(=O)n3c(nc2c1)CCC3)C1CCS(=O)(=O)C1 (stereo not drawn) | 10.5
50 | CN1CCN(C(=O)c2cc(=O)c3cc(Cl)ccc3o2)CC1 | -28.1
51 | Cc1nc(NCCN)c(C#N)c2c1COC(C)(C)C2 | 16
52 | CCOC(=O)C1=C(C)Nc2ccccc2N/C1=N\S(=O)(=O)c1ccc(Cl)cc1 | -7.32
53 | O=C1NC(=O)C(CCc2ccncc2)(C2CCCCC2)C(=O)N1 | 5.77
54 | O=S(=O)(c1ccc(Oc2ccc(Cl)cc2)c(S(=O)(=O)N2CCCCC2)c1)N1CCCCC1 | -10.1
55 | CC(C)(CNc1ccc([N+](=O)[O-])cc1Cl)CNS(C)(=O)=O | -1.02
56 | CC(=O)N1CCN(CC(=O)Nc2ccc(C)c(F)c2)CC1.Cl | 0.314
57 | C/C(=N/NC(=O)CSc1ccccn1)c1ccc([N+](=O)[O-])cc1 | -64.2
58 | CCN1CCCC1CNCc1cccc(OC)c1OCc1ccc(F)cc1.Cl (stereo not drawn) | -69.5
59 | COc1ccc2nc(C)cc(Nc3ccc(C)cc3)c2c1.Cl | -52.8
60 | CCOc1ccccc1NC(=O)CCNS(=O)(=O)c1ccccc1 | 17.6
61 | Cc1ccc(C)c(N2CCN(C(=O)Cn3cccc3)CC2)c1 | -19
62 | CCN1C(=NCc2ccc(OC)cc2)N[C@@H](CCc2ccccc2)[C@H](C(=O)NCc2ccc(OC)cc2)[C@H]1C | -65.4
63 | Cc1cnc(=O)[nH]c1SCc1ccc([N+](=O)[O-])cc1 | -70.1
64 | COc1ccc(OC)c(NC(=O)C2C(C(=O)O)C3(Cl)C(Cl)=C(Cl)C2(Cl)C3(Cl)Cl)c1 (stereo not drawn) | 7.73
65 | COc1cccc(CC2(CO)CCCN(Cc3cn(C)c4ccccc34)C2)c1 (stereo not drawn) | -77.9
66 | CC(=O)Nc1ccc(SCC(=O)c2ccc(Br)s2)cc1 | 19.5
67 | COc1ccc(/C=N/n2cnc3c([nH]c4ccc(C)cc43)c2=O)cc1CN1CCCC1 | -63.2
68 | Clc1ccc(/C=N/N2CCN(Cc3ccccc3Cl)CC2)cc1 | 14.9
69 | CN1CCN(c2ccccc2NC(=O)c2cccc(OCc3ccccc3)c2)CC1 | -78.9
70 | Cc1nn2c(NCCOCCO)c3c(nc2c1-c1ccccc1)CCC3 | -50.2
71 | Cc1noc(C)c1COc1cccc(C(=O)NCc2ccccc2Cl)c1 | -11.3
72 | COc1ccccc1NC(=O)COc1ccc(/C=N/NS(=O)(=O)c2ccc(C)cc2)cc1 | 20.1

Row | Structure (SMILES) | hERG current change (%, negative = inhibition) at 10uM [%]
73 | O=C1C(Cl)=C(Nc2cccc(O)c2)C(=O)N1Cc1ccccc1 | -62.4
74 | O=C(Cn1cncn1)NCc1cccc(OC(F)F)c1 | 7.23
75 | O=C(Cn1nnc2ccccc21)c1ccc(Cl)cc1 | -4.9
76 | O=C(CCc1ccccc1)NCCCNC(=O)CCc1ccccc1 | 7.49
77 | COc1ccc2sc3ccccc3c(=O)c2c1 | -10.1
78 | CCOC(=O)N1CCC(N2Cc3cccc(C(=O)Nc4ccc(N(CC)CC)cc4C)c3C2=O)CC1 | -7.16
79 | CC1(C)CNC(=O)CC(C)(C)N1 | 4.53
80 | NC(=O)CSc1cn(Cc2ccc(F)cc2)c2ccccc12 | 2.24
81 | CSc1nc(C)c2c(n1)N(c1ccc(F)cc1)CC2 | 19.8
82 | CCC(C)(C)c1ccc(OCC(=O)N(C)C)c(C(C)(C)CC)c1 | -4.24
83 | CCc1ccccc1Nc1nc(N)nc(COC(=O)CCNS(=O)(=O)c2ccccc2)n1 | -62.7
84 | CSc1nc(-c2ccc(Cl)cc2)c(C#N)c(=O)[nH]1 | 13.1
85 | O=C(/C=C/c1ccc(Cl)cc1)NCCN1CCOCC1 | -24
86 | O=C(CSc1nnc(CNC(=O)c2ccco2)o1)Nc1ccc(F)cc1F | 8.95
87 | O=C(NCCC(c1ccccc1)c1ccccc1)c1cccs1 | -14.2
88 | CC1(C)CC(NS(=O)(=O)c2ccc(Cl)cc2)CC(C)(C)N1 | 9.34
89 | COc1ccc(S(=O)(=O)N(C)c2ccc(C(=O)N3CCOCC3)cc2)cc1 | -6.62
90 | O=C1CC(=O)Nc2cc(S(=O)(=O)N3CCN(c4ccc([N+](=O)[O-])cc4)CC3)ccc2N1 | -66.8
91 | COc1ccc(-c2nc3cccc(C)n3c2NCc2ccco2)cc1OC | -42.2
92 | CCc1nc(SCC(=O)O)c2c3c(sc2n1)COC(C)(C)C3 | 23.2
93 | CCOC(=O)C1(CCOc2ccccc2)CCN(Cc2cccn2-c2ncccn2)CC1 | -76.4
